Records with an inconclusive call do not appear. Some compounds were tested as several samples or in several runs, with calls that do not always agree. The source made the active and inactive calls. Unless noted, calls follow the shape of the dose curve; as a rule, active = well fitted curve in the direction sought with a large enough effect in the repeat runs; inconclusive = weak or mixed curves; inactive = no such curve, though single readings can be large; an effect the other way counts as inactive or inconclusive.
Tests used:
[1] = qHTS RealTime-Glo MT Cell Viability Assay in HEK293 cells - 0 hour (AID 1224880); also: top concentration of the series differs between compounds; nearly all actives have a fitted effect of over 45% in size
Summary of the method: (§1)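 Cells were seeded together with NanoLuc luciferase and a prosubstrate that viable cells reduce to a luciferase substrate. After a 5 h incubation at 37 C/5% CO2, compounds were added and luminescence was measured repeatedly during 40 h of treatment.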

[2] = A CellTox Green Cytotoxicity Assay to monitor cytotoxicity in HEK293 cells - 32 hour (AID 1224881); also: nearly all actives have a fitted effect of over 40% in size; also: potency is read from the fitted curve at half-maximal effect
Summary of the method: (§2)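 Nonlytic real-time cytotoxicity: HEK293 + CellTox Green reagent plated, 5 h preincubation, pintool compound addition (23 nL in DMSO), 37 C for 40 h, fluorescence measured at successive time points.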

[3] = A CellTox Green Cytotoxicity Assay to monitor cytotoxicity in HepG2 cells - 0 hour (AID 1224882); also: nearly all actives have a fitted effect of over 35% in size
Summary of the method: (§3)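 Read-out is fluorescence of a cyanine dye excluded from live cells that stains DNA of dead HepG2 cells, with signal proportional to cytotoxicity. Plates were read at 0, 8, 16, 24, 32 and 40 h after compound addition.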

[4] = A CellTox Green Cytotoxicity Assay to monitor cytotoxicity in HepG2 cells - 32 hour (AID 1224883); also: nearly all actives have a fitted effect of over 50% in size
Summary of the method: as §3

[5] = A CellTox Green Cytotoxicity Assay to monitor cytotoxicity in HEK293 cells - 8 hour (AID 1224884); also: nearly all actives have a fitted effect of over 35% in size
Summary of the method: as §2

[6] = qHTS RealTime-Glo MT Cell Viability Assay in HepG2 cells - 16 hour (AID 1224885); also: nearly all actives have a fitted effect of over 50% in size; also: potency is read from the fitted curve at half-maximal effect
Summary of the method: (§4)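 qHTS, HepG2, 600 cells/well, RealTime-Glo (NanoLuc + prosubstrate) added with cells; 5 h preincubation; DMSO compound addition; 37 C; luminescence at 0/8/16/24/32/40 h.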

[7] = qHTS RealTime-Glo MT Cell Viability Assay in HEK293 cells - 24 hour (AID 1224886); also: top concentration of the series differs between compounds; nearly all actives have a fitted effect of over 50% in size
Summary of the method: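 Assay medium contained NanoLuc luciferase plus cell-permeant prosubstrate, added with HEK293 cells at 600 cells/well. After 5 h at 37 C/5% CO2 compounds were added; plates stayed at 37 C for 40 h with serial luminescence reads.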

[8] = qHTS RealTime-Glo MT Cell Viability Assay in HEK293 cells - 8 hour (AID 1224887); also: top concentration of the series differs between compounds; nearly all actives have a fitted effect of over 50% in size
Summary of the method: as §1

[9] = A CellTox Green Cytotoxicity Assay to monitor cytotoxicity in HEK293 cells - 16 hour (AID 1224888); also: nearly all actives have a fitted effect of over 35% in size
Summary of the method: as §2

[10] = qHTS RealTime-Glo MT Cell Viability Assay in HepG2 cells - 0 hour (AID 1224889); also: nearly all actives have a fitted effect of over 50% in size
Summary of the method: as §4

[11] = A CellTox Green Cytotoxicity Assay to monitor cytotoxicity in HepG2 cells - 8 hour (AID 1224890); also: nearly all actives have a fitted effect of over 45% in size
Summary of the method: as §3

[12] = qHTS assay to identify small molecule antagonists of the estrogen receptor alpha (ER-alpha) signaling pathway using the BG1 cell line in the presence of 0.1 nM 17-beta-estradiol - cell viability counter screen (AID 1259241); also: nearly all actives have a fitted effect of over 40% in size
Summary of the method: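 CellTiter-Fluor read (30 min, 37C) on ER-alpha/ERE-luc VM7Luc4E2 cells; 22 hr compound treatment; agonist 0.1 nM E2 final; same-well multiplex.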

[13] = qHTS assay to identify small molecule antagonists of the androgen receptor (AR) signaling pathway using the MDA cell line in the presence of 0.5 nM R1881 - cell viability counter screen (AID 1259242); also: nearly all actives have a fitted effect of over 45% in size
Summary of the method: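 Counter screen for cytotoxicity run in the same wells as the AR antagonist reporter screen: MDA-kb2 cells were treated 16 hr with test compounds and 0.5 nM R1881, then live-cell protease activity was measured by fluorescence.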

[14] = target: Estrogen receptor (Homo sapiens) (UniProt P03372); assay: qHTS assay to identify small molecule antagonists of the estrogen receptor alpha (ER-alpha) signaling pathway using the BG1 cell line in the presence of 0.1 nM 17-beta-estradiol (AID 1259244); also: nearly all actives have a fitted effect of over 50% in size
Summary of the method: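 Cells: VM7Luc4E2, endogenous ER-alpha, 4x ERE-luc stable. Pre-culture 5 d, phenol red-free, charcoal-stripped FBS. Plated 24 h, compound + E2 0.1 nM final, 22 h 37C/5% CO2. Readout ONE-Glo luminescence.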

[15] = qHTS assay to identify small molecule HDAC inhibitors (AID 1259364); also: top concentration of the series differs between compounds; nearly all actives have a fitted effect of over 45% in size
Summary of the method: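 Luminescence from a cell-permeant luminogenic class I/II HDAC substrate reports endogenous deacetylase activity in intact HCT-116 cells treated with compounds for 2 h.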

[16] = qHTS assay to identify small molecule HDAC inhibitors - cell viability counter screen (AID 1259365)
Summary of the method: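 To flag cytotoxic hits, 1,500 wild-type HCT-116 cells per well, plated the day before, receive test compounds for 2hr at 37 C before CellTiter-Glo reagent and a luminescence read.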

[17] = qHTS assay to identify small molecule agonists of the sonic hedgehog signaling (Shh) pathway - cell viability counter screen (AID 1259366); also: nearly all actives have a fitted effect of over 50% in size; also: potency is read from the fitted curve at half-maximal effect
Summary of the method: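 Fluorescence from CellTiter-Fluor reports live cells in this counter screen. NIH/3T3-derived Gli1-Luc reporter cells receive test compounds for 24hr at 37C; reagent goes in at 23hr.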

[18] = qHTS assay to identify small molecule antagonists of the sonic hedgehog signaling (Shh) pathway - cell viability counter screen (AID 1259367); also: nearly all actives have a fitted effect of over 55% in size; also: potency is read from the fitted curve at half-maximal effect
Summary of the method: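 Seed 3T3 Gli1-Luc cells at 2,000 per well; incubate 4 hr; add compound in DMSO, then conditioned medium; incubate at 37C with 5% CO2; add CellTiter-Fluor after 23 hr; read fluorescence 1 hr later.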

[19] = target: Androgen receptor (Homo sapiens) (UniProt P10275); assay: qHTS assay to identify small molecule antagonists of the androgen receptor (AR) signaling pathway using the MDA cell line in the presence of 0.5 nM R1881 (AID 1259243); also: nearly all actives have a fitted effect of over 50% in size
Summary of the method: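 Luciferase luminescence is the read-out: compounds are tested for suppressing 0.5 nM R1881-driven MMTV reporter activity in MDA-kb2 cells after 16 hr at 37C.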

[20] = qHTS assay to identify small molecule phospholipidosis (PLD) inducers (AID 1259344; active = well fitted curve in the direction sought with a large enough effect; an effect the other way counts as inactive or inconclusive)
Summary of the method: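 Quantitative HTS in HepG2: compound plus LipidTOX Red dye for 24 h, paraformaldehyde fixation with Hoechst 33342, widefield high-content imaging; amiodarone as positive and DMSO as negative control.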

Measured: Potency

Chain of Androgen receptor (Homo sapiens) (P10275 whole entry, looked up): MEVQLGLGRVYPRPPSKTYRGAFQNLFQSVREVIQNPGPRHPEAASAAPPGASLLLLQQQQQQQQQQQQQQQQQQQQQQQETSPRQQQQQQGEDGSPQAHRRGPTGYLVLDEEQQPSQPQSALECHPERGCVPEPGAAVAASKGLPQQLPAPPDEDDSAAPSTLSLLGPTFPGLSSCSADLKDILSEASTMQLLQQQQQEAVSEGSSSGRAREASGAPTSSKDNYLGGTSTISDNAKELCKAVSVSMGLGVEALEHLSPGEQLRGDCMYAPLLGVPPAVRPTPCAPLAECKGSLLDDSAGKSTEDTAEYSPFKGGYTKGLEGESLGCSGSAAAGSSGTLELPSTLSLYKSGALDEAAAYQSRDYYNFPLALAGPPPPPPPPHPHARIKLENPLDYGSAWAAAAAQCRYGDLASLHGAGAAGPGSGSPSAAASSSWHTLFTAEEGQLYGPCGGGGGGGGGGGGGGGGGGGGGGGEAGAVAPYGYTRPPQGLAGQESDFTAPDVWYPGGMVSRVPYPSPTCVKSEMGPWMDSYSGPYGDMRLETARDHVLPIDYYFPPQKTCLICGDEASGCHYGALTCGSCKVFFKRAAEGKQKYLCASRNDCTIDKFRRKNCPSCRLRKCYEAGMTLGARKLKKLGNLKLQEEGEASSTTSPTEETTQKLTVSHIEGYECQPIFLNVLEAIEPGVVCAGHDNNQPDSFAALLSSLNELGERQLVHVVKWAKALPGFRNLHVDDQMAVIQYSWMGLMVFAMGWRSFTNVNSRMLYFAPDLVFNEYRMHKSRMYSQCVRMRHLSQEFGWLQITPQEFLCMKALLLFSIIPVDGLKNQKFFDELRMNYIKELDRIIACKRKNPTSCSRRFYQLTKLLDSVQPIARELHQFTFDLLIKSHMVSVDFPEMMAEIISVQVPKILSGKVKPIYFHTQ
Chain of Estrogen receptor (Homo sapiens) (P03372 whole entry, looked up): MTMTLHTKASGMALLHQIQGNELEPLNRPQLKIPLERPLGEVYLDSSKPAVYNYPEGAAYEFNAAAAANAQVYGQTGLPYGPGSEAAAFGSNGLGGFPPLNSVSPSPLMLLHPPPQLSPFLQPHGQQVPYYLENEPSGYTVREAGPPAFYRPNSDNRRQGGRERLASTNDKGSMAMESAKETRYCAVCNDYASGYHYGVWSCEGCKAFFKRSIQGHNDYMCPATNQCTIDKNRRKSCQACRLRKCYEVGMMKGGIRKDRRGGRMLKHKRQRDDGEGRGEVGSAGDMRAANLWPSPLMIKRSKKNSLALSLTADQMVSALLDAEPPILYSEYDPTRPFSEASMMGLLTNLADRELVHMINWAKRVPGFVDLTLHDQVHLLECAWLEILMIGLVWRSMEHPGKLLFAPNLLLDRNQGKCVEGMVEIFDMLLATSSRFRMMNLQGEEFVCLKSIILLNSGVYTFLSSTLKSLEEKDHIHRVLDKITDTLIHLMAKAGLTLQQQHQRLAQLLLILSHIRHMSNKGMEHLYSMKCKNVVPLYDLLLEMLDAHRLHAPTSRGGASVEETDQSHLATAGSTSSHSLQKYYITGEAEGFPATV

CC(=O)CCC=C(C)C
not listed: [19] | [20]
inactive: all other assays above

NCCCCCCN
not listed: [10] | [14] | [17] | [19] | [20]
inactive: all other assays above

CSc1ccc(Cl)cc1
not listed: [17] | [20]
inactive: all other assays above

CCCCCCCCCCCC(=O)OC
not listed: [7] | [17] | [19] | [20]
inactive: all other assays above

CCCCCCCCCCO
39 µM (active) and inactive: [2]
not listed: [9] | [19] | [20]
inactive: all other assays above

NCCN1CCNCC1
not listed: [7] | [17] | [19] | [20]
inactive: all other assays above

CC(=O)OC1CC(C)OC(C)O1 (stereo unspecified)
not listed: [7] | [10] | [14] | [19] | [20]
inactive: all other assays above

CC(=O)Oc1ccc(C)cc1
not listed: [7] | [10] | [17]
inactive: all other assays above

COCCCN
not listed: [7] | [11] | [19] | [20]
inactive: all other assays above

O=C(O)c1ccc(C(=O)O)c(C(=O)O)c1
not listed: [1] | [20]
inactive: all other assays above

CC(=O)OCc1ccco1
68.2 µM (active) and inactive: [18]
not listed: [7] | [10] | [19] | [20]
inactive: all other assays above

CN(C)CCOC(=O)COc1ccc(Cl)cc1
not listed: [7] | [14] | [17] | [19]
inactive: all other assays above

c1ccc2c(c1)Cc1ccccc1-2
not listed: [2] | [7] | [19] | [20]
inactive: all other assays above

CC(C)OP(=O)(CP(=O)(OC(C)C)OC(C)C)OC(C)C
not listed: [7] | [10] | [19] | [20]
inactive: all other assays above

O=C(O)Cn1c(=O)n(Cc2ccc(Br)cc2F)c(=O)c2ccc(Cl)cc21
active: [6] 24.5 µM | [17] 27.3 µM | [18] 21.7 µM
not listed: [7] | [8] | [20]
inactive: all other assays above

CCO[Si](CCCN)(OCC)OCC
not listed: [7] | [19] | [20]
inactive: all other assays above

CNC(=S)N(C)C
not listed: [7] | [19] | [20]
inactive: all other assays above

CC1(C)OC[C@@H]2O[C@@]3(C(=O)O)OC(C)(C)O[C@H]3[C@@H]2O1
not listed: [7] | [11] | [14] | [17] | [19]
inactive: all other assays above
